Shown are actives, neighbours in structure and some others; about 0.4% of the full set was active somewhere.
Rac1 wt GTP bind = modulators of human Rac1 wildtype GTP binding | P63000 | GST-Rac1 beads, fluorescent GTP binding, flow cytometry; actives lie on both sides; 0 = cold GTP competed, 100 = untreated | GTP binding activity (% of control), % at 10 µM | hit rate 0.27% among 190,000 | AID 757;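 active = GTP binding activity at least 20 points away from the 100% control level, either lower or higher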
Rab7 wt GTP bind = dog Rab7 wildtype GTP binding, inhibitors and activators; GST-Rab7 beads, fluorescent GTP binding, flow cytometry; actives lie on both sides; untreated = 100%, excess cold GTP = 0%; GTP binding activity (percent of control), % at 10 µM; hit rate 0.055% among 190,000;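 active = fluorescent GTP binding to Rab7 beads changed by at least 20 points from the 100% baseline, either direction, mostly lower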;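 also: median green fluorescence of bound Bodipy-FL-GTP per Rab7 bead population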
Cdc42 wt = changes GTP binding to wildtype human Cdc42. P60953. GST-Cdc42 beads, Bodipy-GTP binding, flow cytometry; actives lie on both sides. percent activity (GTP binding), % at 10 µM. hit rate 0.2% among 190,000;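 active = percent activity GTP binding at least 20 points away from the 100% baseline, either down as inhibitor or up as activator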;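 also: median bead fluorescence of bound Bodipy-FL-GTP at 100 nM; 0% = excess unlabeled GTP control and 100% = no compound control; below 100% means less GTP binding so inhibitor and above means activator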
Target sequence (P60953 whole entry, looked up): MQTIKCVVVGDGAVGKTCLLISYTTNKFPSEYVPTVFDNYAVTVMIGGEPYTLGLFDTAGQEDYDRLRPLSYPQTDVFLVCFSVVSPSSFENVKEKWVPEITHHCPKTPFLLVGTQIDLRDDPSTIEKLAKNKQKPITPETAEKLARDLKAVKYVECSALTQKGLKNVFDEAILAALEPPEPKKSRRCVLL
HRas wt GTP = human HRas wildtype GTP binding, change in either direction. GTP binding activity, % at 10 µM. GST-Ras wt beads, Bodipy-FL-GTP binding, flow cytometry; actives lie on both sides. hit rate 0.14% among 190,000. P01112;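 active = GTP binding activity at least 20% away from the 100% baseline, either lowered as inhibitor or raised as activator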;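 also: 0% = unlabeled GTP competition control and 100% = no-compound control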
Target sequence (P01112 whole entry, looked up): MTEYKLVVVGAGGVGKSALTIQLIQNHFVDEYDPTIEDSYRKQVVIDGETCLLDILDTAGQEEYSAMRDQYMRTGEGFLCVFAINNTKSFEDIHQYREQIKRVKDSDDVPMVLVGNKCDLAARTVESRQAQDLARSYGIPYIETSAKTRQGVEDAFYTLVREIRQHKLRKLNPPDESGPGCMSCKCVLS
Rac1 mut GTP = modulators of GTP binding to human Rac1 activated mutant; P63000; GST-Rac1 activated beads, fluorescent GTP binding, flow cytometry; actives lie on both sides; 100% means binding = to untreated wells; percent activity (GTP binding), % at 10 µM; hit rate 0.11% among 190,000;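 active = GTP binding at least 20 percentage points away from the 100% baseline, in either direction, so actives lie on both sides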
Rab2 wt GTP = changes GTP binding to wildtype dog Rab2A, up or down | P61105 | GST-Rab2 wt beads, Bodipy-GTP binding, flow cytometry | GTP binding activity, % at 10 µM | hit rate 0.19% among 190,000 | AID 760;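 active = GTP binding activity at least 20 points away from 100%, either lowered or raised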;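 also: 0% = beads with excess unlabeled GTP and 100% = no-compound control corrected for plate trend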
The depositor's hits bear a star; [ ] = dose if it differs, or a comment.

For Oc1ccc(/C=N/NC(=S)N/N=C/c2ccc(O)cc2)cc1 the results were Rac1 wt GTP bind 71.0*, Rab7 wt GTP bind 94.0, Cdc42 wt 82.0, HRas wt GTP 87.0, Rac1 mut GTP 88.0 and Rab2 wt GTP 85.0.
`Cc1nc(N2CCOCC2)nc(OCCN2CCOCC2)c1[N+](=O)[O-]` gave Rac1 wt GTP bind 100.0, Rab7 wt GTP bind 100.0, Cdc42 wt 101.0, HRas wt GTP 98.0, Rac1 mut GTP 96.0 and Rab2 wt GTP 97.0.
O=C(Nc1ccc(S(=O)(=O)NC2=NCCCCC2)cc1)c1ccc(=O)[nH]c1 was read as Rac1 wt GTP bind 102.0, Rab7 wt GTP bind 107.0, Cdc42 wt 103.0, HRas wt GTP 100.0, Rac1 mut GTP 97.0 and Rab2 wt GTP 102.0.
Screening CN(NC(=O)CN1C(=O)c2ccccc2C1=O)C1=NS(=O)(=O)c2ccccc21 returned Rac1 wt GTP bind 101.0, Rab7 wt GTP bind 103.0, Cdc42 wt 96.0, HRas wt GTP 99.0, Rac1 mut GTP 93.0 and Rab2 wt GTP 96.0.
N=C1SCC(=O)N1c1ncc(Cc2ccc(F)cc2)s1 was read as Rac1 wt GTP bind 101.0, Rab7 wt GTP bind 97.0, Cdc42 wt 93.0, HRas wt GTP 94.0, Rac1 mut GTP 94.0 and Rab2 wt GTP 94.0.
Cc1ccc(-c2nnc3c4ccccc4c(C)nn23)cc1S(=O)(=O)N1CCN(CCO)CC1 was read as Rac1 wt GTP bind 88.0, Rab7 wt GTP bind 86.0, Cdc42 wt 82.0, HRas wt GTP 85.0, Rac1 mut GTP 95.0 and Rab2 wt GTP 79.0*.
For C/C(=N\NC(=O)c1ccc(Cl)c(S(=O)(=O)Nc2ccccc2Cl)c1)c1ccncc1 the results were Rac1 wt GTP bind 73.0*, Rab7 wt GTP bind 91.0, Cdc42 wt 86.0, HRas wt GTP 87.0, Rac1 mut GTP 87.0 and Rab2 wt GTP 86.0.
`COc1cccc(CNC(=O)CCC2CCCN(c3cc(C)nc(N4CCCC4)n3)C2)c1` (stereo unspecified) gave Rac1 wt GTP bind 92.0, Rab7 wt GTP bind 103.0, Cdc42 wt 93.0, HRas wt GTP 93.0, Rac1 mut GTP 96.0 and Rab2 wt GTP 99.0.
For Cc1ccccc1OCCn1cc(/C(N)=N/O)c2ccccc21 the results were Rac1 wt GTP bind 90.0, Rab7 wt GTP bind 95.0, Cdc42 wt 89.0, HRas wt GTP 93.0, Rac1 mut GTP 92.0 and Rab2 wt GTP 90.0.
Screening CN(Cc1ccccc1)c1ccc(N2C(=O)CCCC2=O)cc1[N+](=O)[O-] returned Rac1 wt GTP bind 99.0, Rab7 wt GTP bind 97.0, Cdc42 wt 97.0, HRas wt GTP 99.0, Rac1 mut GTP 99.0 and Rab2 wt GTP 98.0.
Screening CCN(CC)C(=S)SCC(=O)Nc1nc(=O)c2ccccc2s1 returned Rac1 wt GTP bind 99.0, Rab7 wt GTP bind 93.0, Cdc42 wt 94.0, HRas wt GTP 96.0, Rac1 mut GTP 96.0 and Rab2 wt GTP 95.0.
Cc1ccc(N2C(=O)N(Cc3ccccc3C)c3ccccc3S2(=O)=O)cc1 was read as Rac1 wt GTP bind 103.0, Rab7 wt GTP bind 96.0, Cdc42 wt 102.0, HRas wt GTP 100.0, Rac1 mut GTP 99.0 and Rab2 wt GTP 101.0.
Screening Cc1ccc(NS(=O)(=O)c2cc(NC(=O)c3ccc4c(c3)NC(=O)CS4)ccc2Cl)c(C)c1 returned Rac1 wt GTP bind 110.0, Rab7 wt GTP bind 113.0, Cdc42 wt 113.0, HRas wt GTP 116.0, Rac1 mut GTP 102.0 and Rab2 wt GTP 129.0*[activator].
Cn1nc(C(=O)NCc2cccnc2)c2ccccc2c1=O was read as Rac1 wt GTP bind 100.0, Rab7 wt GTP bind 96.0, Cdc42 wt 96.0, HRas wt GTP 98.0, Rac1 mut GTP 98.0 and Rab2 wt GTP 99.0.
Screening COc1ccc(CNCC(=O)Nc2ccccc2-n2cccc2)cc1 returned Rac1 wt GTP bind 107.0, Rab7 wt GTP bind 107.0, Cdc42 wt 106.0, HRas wt GTP 104.0, Rac1 mut GTP 101.0 and Rab2 wt GTP 109.0.
COc1cc(/C=N/NC(=O)c2cc3ccccc3cc2O)ccc1OCCN1CCCCC1 was read as Rac1 wt GTP bind 97.0, Rab7 wt GTP bind 88.0, Cdc42 wt 97.0, HRas wt GTP 85.0, Rac1 mut GTP 76.0* and Rab2 wt GTP 86.0.
Screening COc1cccc(/C=N/n2c(N)c(S(=O)(=O)c3cccs3)c3nc4ccccc4nc32)c1OC returned Rac1 wt GTP bind 88.0, Rab7 wt GTP bind 91.0, Cdc42 wt 81.0, HRas wt GTP 84.0, Rac1 mut GTP 89.0 and Rab2 wt GTP 85.0.
CC(=O)Nc1ccc(NC(=O)C2CCN(C(=O)c3cccs3)CC2)cc1 was read as Rac1 wt GTP bind 103.0, Rab7 wt GTP bind 97.0, Cdc42 wt 98.0, HRas wt GTP 96.0, Rac1 mut GTP 96.0 and Rab2 wt GTP 95.0.
For O=S(=O)(Cc1ccccc1)N1CCc2ccccc21 the results were Rac1 wt GTP bind 102.0, Rab7 wt GTP bind 98.0, Cdc42 wt 94.0, HRas wt GTP 95.0, Rac1 mut GTP 96.0 and Rab2 wt GTP 37.0*.
For C=C(C)COc1ccc(-c2n[nH]c(C)c2-c2ccc(Br)cc2)c(O)c1 the results were Rac1 wt GTP bind 79.0*, Rab7 wt GTP bind 95.0, Cdc42 wt 84.0, HRas wt GTP 88.0, Rac1 mut GTP 92.0 and Rab2 wt GTP 94.0.
`CS(=O)(=O)c1ccc(Cl)c(NC(=O)c2ccc3ccccc3c2)c1` gave Rac1 wt GTP bind 105.0, Rab7 wt GTP bind 102.0, Cdc42 wt 103.0, HRas wt GTP 102.0, Rac1 mut GTP 99.0 and Rab2 wt GTP 102.0.
`OCCC1CN(Cc2ccccc2O)CCN1CCc1ccccc1` (stereo unspecified) gave Rac1 wt GTP bind 12.0*, Rab7 wt GTP bind 10.0*, Cdc42 wt 16.0*, HRas wt GTP 18.0*, Rac1 mut GTP 13.0* and Rab2 wt GTP 16.0*.
Screening CCCN(CC1CC1)C(=S)Nc1ccc(Oc2ccccc2)cc1 returned Rac1 wt GTP bind 102.0, Rab7 wt GTP bind 99.0, Cdc42 wt 79.0*, HRas wt GTP 99.0, Rac1 mut GTP 101.0 and Rab2 wt GTP 99.0.
Cc1ccc(C(=O)NCC(=O)N/N=C/c2sccc2C)cc1[N+](=O)[O-] was read as Rac1 wt GTP bind 103.0, Rab7 wt GTP bind 103.0, Cdc42 wt 97.0, HRas wt GTP 98.0, Rac1 mut GTP 97.0 and Rab2 wt GTP 99.0.
Screening COc1ccc2o/c(=N/NC(=O)c3cccs3)c(C(N)=O)cc2c1 returned Rac1 wt GTP bind 57.0*, Rab7 wt GTP bind 91.0, Cdc42 wt 60.0*, HRas wt GTP 61.0*, Rac1 mut GTP 80.0 and Rab2 wt GTP 61.0*.
Screening CCC(SC1=N/C(=C/c2ccccc2)C(=O)N1c1ccccc1)C(=O)Nc1cc(C)on1 (stereo unspecified) returned Rac1 wt GTP bind 102.0, Rab7 wt GTP bind 101.0, Cdc42 wt 102.0, HRas wt GTP 99.0, Rac1 mut GTP 101.0 and Rab2 wt GTP 102.0.
Screening CCCCCNC(=O)C1CCC(Cn2c(=S)[nH]c3ccccc3c2=O)CC1 (stereo unspecified) returned Rac1 wt GTP bind 98.0, Rab7 wt GTP bind 97.0, Cdc42 wt 94.0, HRas wt GTP 97.0, Rac1 mut GTP 96.0 and Rab2 wt GTP 98.0.

High-throughput results deposited in PubChem by NMMLSC.
